Assay results reported in PubChem BioAssay (NCATS).
Inconclusive results are not listed. Unmarked numbers belong to inactive results. The source made the active and inactive calls. Calls follow the shape of the dose curve; as a rule, active = well fitted inhibition curve with a large enough effect; inconclusive = small, poorly fitted or top-dose-only effect; inactive = no such curve, though single readings can be large or run the other way.

Experiment: qHTS to identify inhibitors of the type 1 interferon - major histocompatibility complex class I in skeletal muscle: primary screen against the NCATS Mechanism Interrogation Plate v5.0 (MIPE) Libary (AID 1347411); also: nearly all actives have a fitted effect of over 65% in size;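 as to activity change, negative = inhibition: plate controls were vehicle for no effect and reference inhibitor for full effect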
Conditions: iHSKM cells + IFN-b, HiBiT-tagged MHC-I luminescence, 24 h; series mostly up to 45.8 µM; activity change, negative = inhibition: at the top concentration
In short: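 IFN-beta-driven (4 ng/ml) HLA-B-HiBit expression in CRISPR-tagged C25cl48 myoblasts; compounds 11-pt, 1:3, max 46 uM, 24 hr exposure; lytic NanoLuc complementation luminescence.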
Potency is read from the fitted curve at half-maximal effect.

SMILES	activity change, negative = inhibition	Potency
c1ccc2c(CN3CCNCC3)cccc2c1	14.5%	–
O=C(NCC1CCOCC1)c1cnc(Nc2ccc(Cl)cc2Cl)nc1C(F)(F)F	-7.65%	–
CN[C@@H]1Cc2cccc3[nH]c(=O)n(c23)C1	3.71%	–
O=c1[nH]c2ccc(Cl)cc2c(N[C@@H]2CN3CCC2CC3)c1-c1nc2ccccc2[nH]1	–	4660 nM (active)
Cc1[nH]nc2ccc(-c3cncc(OC[C@@H](N)Cc4c[nH]c5ccccc45)c3)cc12	–	2620 nM (active)
Cc1ccccc1-n1c(Cn2cnc3c(N)ncnc32)nc2cccc(C)c2c1=O	-7.46%	–
COC1=C[C@@H]2[C@@H]3Cc4ccc(OC)c(O)c4[C@]2(CCN3C)CC1=O	-0.772%	–
O=c1cccc2n1CC1CNC[C@H]2C1	-0.833%	–
CN(C)[C@@H]1C(=O)C(C(N)=O)=C(O)[C@@]2(O)C(=O)C3=C(O)c4c(O)cccc4[C@@](C)(O)[C@H]3[C@H](O)[C@@H]12	7.55%	–
CC(=O)Nc1ccc(OC[C@](C)(O)C(=O)Nc2ccc([N+](=O)[O-])c(C(F)(F)F)c2)cc1	-4.39%	–
CC(C)(O)C(=O)Nc1ccc([N+](=O)[O-])c(C(F)(F)F)c1	-16.7%	–
CCc1c(C(=O)C(N)=O)c2c(OCC(=O)O)cccc2n1Cc1ccccc1	0.129%	–
CC(C)[C@]12O[C@H]1[C@@H]1O[C@]13[C@]1(O[C@H]1C[C@H]1C4=C(CC[C@@]13C)C(=O)OC4)[C@@H]2O	–	82.9 nM (active)
O=C(N[C@@H](COc1ccc2[nH]c(=O)[nH]c2c1)c1ccccc1)c1cccn(Cc2ccc(F)c(F)c2)c1=O	-18.3%	–
COc1ccc(N(C(=O)Oc2c(C)cccc2C)c2ccnc(Nc3ccc(N4CCN(C)CC4)cc3)n2)c(OC)c1	-18.9%	–
CCN1C[C@]2(OC(=O)c3ccccc3NC(C)=O)CC[C@H](OC)[C@@]34[C@H]5CC6[C@@H](OC)C[C@](O)(C(C[C@@H]23)[C@@H]14)[C@@]5(O)[C@@H]6OC	14.9%	–
CCN(CC)C(=O)c1ccc(C2=CC3(CCNCC3)Oc3cccc(O)c32)cc1	-34.6%	–
C#CC1(O)CCC2C3CCC4=CC(=O)CCC4(C)C3CCC21C (stereo not given)	-12.1%	–
CC(C)[C@H]1C(=O)N[C@H](CO)Cc2c[nH]c3cccc(c23)N1C	4.92% [at 15.5 µM]	–
O=C(O)CNC(=O)c1c(O)c2ccccc2n(Cc2ccccc2)c1=O	-19.4%	–
C[C@]12CC[C@@H]3[C@@H](CCC4=CC(=O)CC[C@@H]43)[C@@H]1CC[C@@H]2OC(=O)CCc1ccccc1	0.252%	–
CCNC(=O)C[C@@H]1N=C(c2ccc(Cl)cc2)c2cc(OC)ccc2-n2c(C)nnc21	-20.1%	–
CCOC(=O)Nc1ccc(NCc2ccc(F)cc2)cc1N	-28%	–
CCCC[N+]1(C)[C@H]2CC(OC(=O)[C@H](CO)c3ccccc3)C[C@H]1[C@H]1O[C@H]12 (stereo not given in full)	0.736%	–
Clc1ccccc1C(c1ccccc1)(c1ccccc1)n1cccn1	-21.7%	–
C/C=C(/C)C(=O)O[C@H]1C(C)=C2[C@H]([C@@H]1OC(=O)CCCCCCC)[C@@](C)(OC(C)=O)C[C@H](OC(=O)CCC)[C@@]1(O)[C@H]2OC(=O)[C@@]1(C)O	–	16.5 nM (active)
CC1=C(O)C(=O)C=C2C1=CC=C1[C@@]2(C)CC[C@@]2(C)[C@@H]3C[C@](C)(C(=O)O)CC[C@]3(C)CC[C@]12C	–	829 nM (active)
C[C@]12CC[C@H]3[C@@H](CCC4=CC(=O)CC[C@@]43C)[C@H]1CC[C@H]2OC(=O)CCC1CCCC1	-28.2%	–
O=C(Oc1ccc([N+](=O)[O-])cc1)N1CCC(C(O)(c2ccc3c(c2)OCO3)c2ccc3c(c2)OCO3)CC1	0.0666%	–
Cc1ccccc1-n1c(Cn2ncc3c(N)ncnc32)nc2cccc(C)c2c1=O	2.37%	–
